Laboratory results reported in the supplement of paper PMC6555819.

Test system: VDR:RXRa (NR concentration 270 nM, RXRa partner concentration 90 nM)
Assay: PBM binding z-score (relative to random genomic background probes); higher = stronger binding; sequences stand for … in GC…GCGATTGACAGCGTAGAATGAAGG
Protocol: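 Protein-binding microarray (Agilent 4x180K custom design, double-stranded 60-nt probes: 5' GC cap, 34-nt variable region, 24-nt constant primer region; full probe sequence given). Purified or IVT nuclear receptor:RXRα heterodimers (3:1 NR:RXRα, mostly 270:90 nM) or homodimers were incubated for 1 h in PBS with 2% milk and no ligand, then detected with Alexa488 antibodies. Fluorescence from o1-orientation probes (~5 replicates averaged) was converted to z-scores against 500 random hg19 background probes. Variable regions are seed direct-repeat (DR0–DR5) sites, all their single-nucleotide variants and half-site ablations.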

Q: With AGAATGAAGTTACCAAAGATCAGGGAAACGCTTG as the sequence, how does the PBM binding z-score read?
A: -0.38

Q: For TGAATGAGGTTATAAGATCATGGAACGTTGCAAA, which PBM binding z-score is on record?
A: 1.44

Q: How did the PBM binding z-score turn out when CAAACTAGGTCATAGAGGTCAAAGTCCGTGCGTA was run?
A: 7.8

Q: Which PBM binding z-score does the source give for CCTAGTTGGTCACGAGGTCACACACCGGATATGA here?
A: 4.77

Q: How did the PBM binding z-score turn out when CCGACTGGGGGATAAGGTTACCATAAGCCAGCCC was run?
A: 0.902

Q: Which PBM binding z-score does the source give for CCGACTGGGGCCGAAAGGTTACCATACCATCCGG here?
A: 0.789

Q: How did the PBM binding z-score turn out when TCTCGGAGGACACGAAGGTCAGACCTTTCCAGAG was run?
A: 2.45

Q: CCAGACAGGTGAAAGGTAAATCAGTCTGGTACGC was tested. Which PBM binding z-score did it give?
A: 0.701

Q: With GCTATTAGTTGAAAGGGCAACCAAATGATTCTCG as the sequence, how does the PBM binding z-score read?
A: 0.604

Q: Which PBM binding z-score does the source give for CAAACTAGGTCAAAGGCCAAAGTCGAGCCAACCA here?
A: 2.6

Q: AGAATGAGGTTACCAAAAATCAGGGAAACGCTTG was tested. Which PBM binding z-score did it give?
A: 1.03

Q: For TAGCCTAGGGCATGCGGGCCAGTATAGTGTCGGC, which PBM binding z-score is on record?
A: -0.814

Q: Which PBM binding z-score does the source give for ATCTCTAGGGAAGACTCAGTTCAGTGAAGAACGC here?
A: 0.408

Q: How did the PBM binding z-score turn out when CGTCAAAGTTCAAGGTGACGTAACAGAAAGCAGC was run?
A: 3.91

Q: With ATCGAAAGTTCGAAGGTGAGTATACCCACCCGAA as the sequence, how does the PBM binding z-score read?
A: 1.29

Q: With AGAACGAGGGCAATGAGTTGATATCACGGGTGGC as the sequence, how does the PBM binding z-score read?
A: 5.09

Q: Which PBM binding z-score does the source give for ATCGAAAGGTCGATGTGAGTATAGAGAAAGGGAA here?
A: 1.97

Q: For ATCGAAATGTCGAAGGTGAGTATACCCACCCGAA, which PBM binding z-score is on record?
A: -0.0982

Q: For CGTCCAAGGTCAAAGGTCAGTTAAGAGATGACGG, which PBM binding z-score is on record?
A: 6.49

Q: Which PBM binding z-score does the source give for ATCTCTAGGTAACACGTTCAGTGAAAGAGAGGAC here?
A: 0.339

Q: For CCTCCAAGGTCAATGCTAGGTCAGTGAAAGCATT, which PBM binding z-score is on record?
A: 4.74

Q: For GCGACTGGGACAAAGCAGGTTACCATAAGGTTGG, which PBM binding z-score is on record?
A: -0.0797

Q: With CAAACTAGGTCACAGAGGTCCAAGTCCGTGCGTA as the sequence, how does the PBM binding z-score read?
A: 5

Q: How did the PBM binding z-score turn out when TAGCCTAGGTCAGATCGGGCCAGGATACGCTATA was run?
A: 0.248

Q: For CCTACTGGGCCGCGAAAGGTCATTGATTCAGTGA, which PBM binding z-score is on record?
A: 3.74

Q: How did the PBM binding z-score turn out when ATCTCTAGGTCAGACTCAGTTCAGTGAAGAACGC was run?
A: 3.36

Q: For TTAGCAAGGTGAAAGGTCGTTGATGCACGCCTTG, which PBM binding z-score is on record?
A: 2.93

Q: How did the PBM binding z-score turn out when CCTTACGGGTCACGAGTTTATAGCACGACGAGCG was run?
A: 5.73

Q: Which PBM binding z-score does the source give for ATCTCTAAGTAAAGATAGTTCAGTGAATGCAAAT here?
A: 0.741

Q: GCGACTGGGGCATCAGCAGGCTACCATAACTTAA was tested. Which PBM binding z-score did it give?
A: -0.769

Q: How did the PBM binding z-score turn out when GCGACTGGGGCAAAGCAGGTTACCATAAGGTTGG was run?
A: 0.149

Q: Which PBM binding z-score does the source give for CGAACTAGGTCAAGAACAGTGAATCTCCGCACGC here?
A: 1.04

Q: AGTCAAAGTTCATCTAGGTAATGTAAGATATGCT was tested. Which PBM binding z-score did it give?
A: 5.13

Q: Which PBM binding z-score does the source give for ATCTCTAGCTAACAAGTTCAGTGAAAGAGAGGAC here?
A: 1.64

Q: How did the PBM binding z-score turn out when GTAACAAGGTGAATAGGTCGTTGATGAGTAGGCG was run?
A: 1.22

Q: For CCGAGTAGGTTATGGGGCATACAGGCAACGGTGA, which PBM binding z-score is on record?
A: 0.117

Q: Which PBM binding z-score does the source give for GCTTGTAGATCCAGGTTAAGAAAGACTAAGCTAA here?
A: -0.307

Q: TCATATAGGTAGTACAGGTGAAAGTCGGCATCTA was tested. Which PBM binding z-score did it give?
A: 0.794

Q: CTCGAAAGGTCGTGCTCCGGTGAGTATACCAAAC was tested. Which PBM binding z-score did it give?
A: 3.48

Q: How did the PBM binding z-score turn out when TGGATGAGGTTAAAGATCAGGGAACGTGGCGTCG was run?
A: 2.32
